Screening data: PubChem, National Center for Advancing Translational Sciences (NCATS)
A selection: hits, their analogues and other compounds. The true share with any hit is near 1.3%.
EPAC1 ag: activates human EPAC1 exchange factor. O95398. EPAC1 agonist qHTS, biochemical assay; response scale: 100% = response to 6.5 mM cAMP. Potency, µM (series often up to 154 µM), for the others: at the highest dose activation, most hits filed as activators. hit rate 0.073% among 360,000; further: nearly all actives have a fitted effect of over 60% in size
Target sequence (O95398 whole entry, looked up): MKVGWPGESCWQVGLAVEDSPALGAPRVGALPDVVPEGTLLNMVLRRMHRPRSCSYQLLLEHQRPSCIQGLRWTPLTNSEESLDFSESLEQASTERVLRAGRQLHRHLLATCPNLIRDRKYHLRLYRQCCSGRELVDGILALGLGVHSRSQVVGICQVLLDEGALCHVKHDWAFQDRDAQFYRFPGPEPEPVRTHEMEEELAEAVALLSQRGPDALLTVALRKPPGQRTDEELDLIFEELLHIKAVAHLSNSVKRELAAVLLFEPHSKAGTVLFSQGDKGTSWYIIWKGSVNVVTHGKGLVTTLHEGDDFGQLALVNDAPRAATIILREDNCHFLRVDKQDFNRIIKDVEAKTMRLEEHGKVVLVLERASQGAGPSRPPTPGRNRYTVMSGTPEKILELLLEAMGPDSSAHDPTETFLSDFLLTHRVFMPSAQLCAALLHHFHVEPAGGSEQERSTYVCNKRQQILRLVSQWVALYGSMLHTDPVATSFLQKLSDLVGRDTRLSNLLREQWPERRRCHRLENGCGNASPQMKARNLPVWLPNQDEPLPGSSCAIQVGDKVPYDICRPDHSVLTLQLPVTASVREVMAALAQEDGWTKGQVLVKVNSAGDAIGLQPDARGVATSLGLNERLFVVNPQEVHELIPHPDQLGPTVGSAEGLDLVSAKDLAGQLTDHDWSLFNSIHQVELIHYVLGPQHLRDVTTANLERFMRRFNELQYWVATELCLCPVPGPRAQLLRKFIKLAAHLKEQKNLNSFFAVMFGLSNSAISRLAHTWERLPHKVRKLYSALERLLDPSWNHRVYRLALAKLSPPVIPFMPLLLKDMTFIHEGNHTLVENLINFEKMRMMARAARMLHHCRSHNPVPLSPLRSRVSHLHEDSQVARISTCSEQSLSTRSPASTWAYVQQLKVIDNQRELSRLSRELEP
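Nucleotide exchange assay: 100 nM EPAC1 with 250 nM Rap1B loaded with BODIPY-GDP and 50 uM GDP, room temperature. Fluorescence (480/540 nm) read every 5 min for 30 min; signal change normalized to 6.5 mM cAMP as full agonist.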
RGS4 inhibitor: inhibitors of human regulator of G protein signaling 4 | P49798 | Transcreener GDP fluorescence polarization, RGS4-accelerated GTP hydrolysis | Potency, µM (highest dose often 114 µM), for inactives: at the top dose activity change, negative = inhibition, hits mostly inhibitors | hit rate 0.039% among 390,000 | AID 504845; further: on the % scale 0 is the no-effect control and ±100 the full control effect; nearly all actives have a fitted effect of over 75% in size
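MLSMR compounds (23 nl, pin-transferred) preincubated 10 min at room temperature with a 500nM (2x) first reagent, then RGS4 at 900nM (2x) plus Transcreener GDP mix added; fluorescence polarization (620/688 nm) read before and after 90 min at 30 °C.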
EPAC2 antagonist: antagonists of human EPAC2; Q8WZA2; EPAC2 GEF exchange of Rap1B-BODIPY-GDP, fluorescence; Potency, µM (series often up to 114 µM), without a hit: at the top dose activity, negative = inhibition, hits mostly inhibitors; hit rate 0.18% among 360,000; AID 720708; further: on the % scale 0 is the no-effect control and ±100 the full control effect; nearly all actives have a fitted effect of over 45% in size
BRCA1 expr act: activators of BRCA1 expression; AID 624202; MCF7-BRCA1-FFLuc reporter, luminescence, 48 h; response scale: scaled: vehicle 0%, 10 µM genistein 100%; Potency, µM (top dose mostly 46.1 µM), for the others: top-dose activation, most hits filed as activators; hit rate 1.1% among 380,000; further: nearly all actives have a fitted effect of over 80% in size
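MCF7-BRCA1-FFLuc, 2000 cells/well; 2 h attach, 37 °C/5% CO2; compound 48 h; luciferase substrate 15 min; luminescence end-point. Norm. to genistein 10 microM max activation and DMSO; concentration-response curves fitted.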
EPAC1 antagonist: EPAC1 (human) antagonism | O95398 | EPAC1 GEF assay, Rap1b-BODIPY-GDP exchange fluorescence | Potency, µM (titrated, usually from 115 µM), for inactives: at the top dose activity change, negative = inhibition, hits mostly inhibitors | hit rate 0.14% among 360,000;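 further: plate controls were vehicle for no effect and positive control for full effect; nearly all actives have a fitted effect of over 50% in size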
EPAC2 ag: agonists of human EPAC2 (RAPGEF4) | AID 720711 | hit rate 0.079% among 360,000 | Q8WZA2 | Potency, µM (top dose mostly 154 µM), inactives show at the highest dose activation, most hits filed as activators | EPAC2 activation, biochemical qHTS; response scale: 100% = 6.5 mM cAMP response; further: nearly all actives have a fitted effect of over 50% in size
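Setup: EPAC2 100 nM, labeled Rap1B complex 250 nM, free GDP 50 uM. Compound titrations pinned in, brief spin, 5 min room temperature incubation. Kinetic fluorescence read over 30 min, normalized to 6.5 mM cAMP.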
An asterisk follows results filed as active; i = inactive; ? = inconclusive; . = no result shown; [ ] = remark or other dose. The call rests on the fitted dose curve; in most records, active means well fitted curve in the direction sought with a large enough effect; inconclusive means small, poorly fitted or top-dose-only effect, or another doubt; inactive means no such curve, though single readings can be large; an effect the other way counts as inactive or inconclusive. Potency means the concentration at half of the fitted maximal effect.

SMILES	EPAC1 ag	RGS4 inhibitor	EPAC2 antagonist	BRCA1 expr act	EPAC1 antagonist	EPAC2 ag
O=C(CSC1=NCCS1)N1CCc2ccccc21	-2.8%	-30.3%	6.7%	3.16µM*	8.8%	-9.4%
CC1CCN(C(=O)COC(=O)c2c[nH]c3ccccc23)CC1	3.6%	6.5%	-9.5%	7.08µM*	5.9%	6.0%
CC1CCCCC12NC(=O)N(CC(=O)NCc1cccs1)C2=O (configuration not stated)	5.1%	.	24.0%	-1.4%	-5.3%	-0.9%
Cc1ccc(S(=O)(=O)NN2C(=O)/C(=C/c3cccc(F)c3)SC2=S)cc1	-3.2%	-41.9%	31.6µM*	-11.7%	?	-7.6%
Brc1ccccc1-n1nnc(-c2nccs2)n1	-3.4%	6.2%	?	4.47µM*	?	4.0%
Cc1cc(Br)ccc1NC(=O)C1CCCN(S(=O)(=O)c2cccc3nonc23)C1 (configuration not stated)	.	27.2%	.	-16.7%	.	.
O=C(NCCc1cccs1)C1CC(c2ccc([N+](=O)[O-])cc2)=NO1 (configuration not stated)	-10.9%	-23.2%	9.3%	10µM*	16.3%	-2.5%
C#CCSc1[nH]c(=O)cc(C)c1C#N	8.0%	6.4%	-6.5%	-3.2%	-2.0%	10.5%
CC(NC(=O)Cc1ccccc1)c1ccc(F)cc1 (configuration not stated)	-11.3%	-12.6%	11.0%	-22.9%	-7.8%	-1.3%
c1coc(CNc2nc3ccccc3s2)c1	-4.3%	-5.4%	-8.8%	3.16µM*	-4.8%	4.1%
O=C(c1ccccc1)N1CCN(C(=O)C23CC4CC(CC(C4)C2)C3)CC1	-1.1%	20.4%	-0.7%	-3.9%	-2.3%	7.9%
CC(=O)c1cc2c(=O)c3ccccc3oc2nc1C	2.6%	-0.7%	-1.8%	10µM*	6.4%	10.2%
Cc1cc(C)nc(SCC(=O)N2CCc3ccccc32)n1	-10.7%	1.8%	1.6%	5.62µM*	-3.3%	0.4%
COc1ccc(CCNC(=O)C(=O)NCC2OCCN2S(=O)(=O)c2ccc(OC)c(OC)c2)cc1OC (configuration not stated)	-6.3%	-31.6%	0.6%	-30.3%	-7.8%	-1.2%
O=C1S/C(=C\c2ccc(N3CCOCC3)o2)C(=O)N1Cc1ccc(F)cc1	7.4%	-94.1%	-2.6%	-14.1%	1.2%	112µM*
CCC(=O)c1ccc(OCc2ccccc2)c(OC)c1	-12.3%	9.1%	0.8%	6.31µM*	1.4%	1.4%
Cc1ccc(N=C2NC(=O)/C(=C/C=C/c3ccco3)S2)cc1	-11.6%	?	19.9%	-33.8%	56.2µM*	-2.7%
Cc1ccc(-c2noc(-c3cccs3)n2)cc1	19.9%	17.1%	-1.6%	-2.5%	6.2%	14.1%
O=C1Nc2ccc(I)cc2/C1=C/c1cc(Br)c(O)c(Br)c1	.	9.47µM*	.	.	.	.
Cc1csc(NC(=O)Cc2c(F)cccc2Cl)n1	7.1%	1.6%	-6.7%	4.47µM*	-16.9%	3.7%
CCOC(=O)c1ccc(CNCc2ccccc2)cc1	-4.7%	-2.3%	5.4%	11.2µM*	2.0%	-0.7%
Cc1cccc(C(=O)OCC(=O)N2CCCCCC2)c1C	-7.9%	-15.4%	0.9%	5.62µM*	1.2%	4.1%
CC(=O)Nc1ccc(C=NNc2ccc(S(=O)(=O)Nc3ccccc3C(=O)O)cc2[N+](=O)[O-])cc1	1.1%	-7.2%	50.1µM*	-15.0%	79.4µM*	3.7%
COc1cc(OC)c(CN2CCCN(C)CC2)cc1Br	-0.3%	4.7%	7.0%	-0.6%	-15.6%	1.3%
COc1ccccc1NC(=S)NC(NC(C)=O)C(Cl)(Cl)Cl (configuration not stated)	-5.4%	0.7%	4.8%	0.0%	-14.2%	-4.1%
SMILES	EPAC1 ag	RGS4 inhibitor	EPAC2 antagonist	BRCA1 expr act	EPAC1 antagonist	EPAC2 ag
COc1ccc(Oc2nccc(-c3ccc(F)cc3)c2C#N)cc1	5.6%	-40.9%	2.0%	41.8%	5.8%	-9.8%
O=C(c1cc(COc2ccc(-n3cncn3)cc2)on1)N1CCCC1	-9.1%	5.4%	5.4%	19.8%	-3.4%	0.6%
O=C(/C=C/c1ccc(Cl)cc1Cl)Nc1ccncc1	-6.1%	-34.0%	11.1%	15.6%	-1.3%	-9.2%
O=C(OCC(=O)N1CCCC1)c1c[nH]c2ccccc12	4.3%	-10.5%	3.9%	37.6%	-15.8%	2.8%
Cc1ccc(NC(=O)Cn2nnc3ccccc32)cc1	7.2%	34.6%	-6.0%	8.91µM*	1.9%	-9.9%
O=C(COc1ccccc1C(=O)Nc1ccccc1)c1ccc(Br)cc1	5.6%	-15.8%	0.5%	-22.5%	-13.6%	9.0%
CCOC(=O)c1c(C)n(C)c2ccc(OCC(O)CN3C(=O)c4ccccc4S3(=O)=O)cc12 (configuration not stated)	12.5%	8.5%	-11.8%	-16.6%	-3.0%	14.9%
COc1ccc(/C(C)=N/Nc2nc3ccccc3nc2C)cc1	12.2%	7.6%	-10.8%	-4.4%	-11.1%	-5.4%
COCCCNC1=C(Cl)C(=O)c2ccccc2C1=O	-2.2%	18.8%	-21.4%	-42.5%	-3.8%	1.7%
Cc1cc2ncc(-c3cccc(Cl)c3)cn2n1	-2.1%	-5.6%	4.7%	0.0%	6.2%	-5.0%
Cc1ccc(Cc2c(-c3ccccc3)nc3ccc(Br)cn23)cc1	-3.7%	.	-15.0%	-25.0%	-8.2%	16.9%
COC(=O)c1ccc(/C=C2\Oc3ccccc3NC2=O)cc1	6.6%	11.8%	8.4%	2.24µM*	16.7%	-4.3%
O=C(Cc1cccs1)NCc1cccs1	-5.4%	-3.8%	4.8%	37.4%	11.5%	0.4%
O=C1CCN(CCCc2ccccc2)CCN1[C@H](CO)c1ccccc1	-12.5%	14.5%	10.0%	0.3%	-0.9%	2.3%
CN1CCN(C(=O)C2CCN(S(=O)(=O)c3ccc(F)cc3)CC2)CC1	-0.7%	-9.6%	3.6%	-0.7%	-5.2%	6.9%
COc1ccc2c(C)cc(=O)oc2c1	-14.7%	-7.8%	-8.6%	0.8%	-27.9%	6.5%
CCN(/C=N/c1sc2c(c1C#N)CCCCC2)CC	17.9%	35.3%	-7.5%	6.31µM*	-7.5%	14.5%
Cc1ccccc1NC(=O)Nc1ccc2c(c1)OCO2	-4.7%	13.6%	9.2%	5.62µM*	4.0%	7.1%
Cc1ccc(/C=N/NC(=O)C(O)c2ccccc2)o1 (configuration not stated)	4.4%	11.4%	-1.9%	-2.2%	-8.2%	3.3%
O=C(CC(c1ccccc1)c1ccccc1)Nc1ccc(Cl)cn1	15.6%	13.6%	-15.0%	-68.5%	-8.9%	6.31µM*
Clc1ccc(OCc2nc(-c3ccncc3)no2)cc1	3.9%	-6.6%	-2.5%	11.2µM*	-4.9%	8.3%
COc1cc2c(cc1OC)-c1cc(NC3CCCCC3)nc(=O)n1CC2	12.0%	-32.4%	-4.2%	-22.8%	0.0%	6.31µM*
